Assay [1] in a line: qHTS assay to test for compound auto fluorescence at 535 nm (green) in HEK293 cells (AID 720680). In general terms: In qHTS, concentration-response curves come from the screen itself.
A short description of assay [2]: qHTS assay to test for compound auto fluorescence at 460 nm (blue) in HEK293 cell free culture (AID 720681). In outline: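 Blue fluorescence (Ex 405/Em 460 nm, triamterene-equivalent) was read immediately after pin transfer of compound or DMSO into medium (DMEM, 10% FBS) without cells.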
Assay [3] is described as follows: qHTS assay to test for compound auto fluorescence at 535 nm (green) in HEK293 cell free culture (AID 720682). In outline: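 No cells present: wells hold DMEM supplemented with 10% FBS, into which compound or vehicle is pinned. Green emission is then recorded (485 nm excitation, 535 nm emission) and scaled to fluorescein.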
Assay [4] in a line: qHTS assay to test for compound auto fluorescence at 590 nm (red) in HEK293 cell free culture (AID 720683). In outline: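 Red-channel autofluorescence of compounds in culture medium (DMEM, 10% FBS), no cells, measured at 540/590 nm. Rose Bengal sodium is the reference fluorophore for equivalence.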
The nature of assay [5]: qHTS assay to test for compound auto fluorescence at 590 nm (red) in HepG2 cell free culture (AID 720684). In outline:
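Plate contents were MEM with 10% FBS plus test compound or DMSO, no cells. Fluorescence was recorded with 540 nm excitation and 590 nm emission.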

Assay [6] in a line: qHTS assay to test for compound auto fluorescence at 460 nm (blue) in HepG2 cell free culture (AID 720685). In outline: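 Compound (23 nL) or DMSO pinned into cell-free MEM with 10% FBS; blue fluorescence read at 405/460 nm excitation/emission, expressed as auto-fluorescence equivalency to triamterene.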
A short description of assay [7]: qHTS assay to test for compound auto fluorescence at 535 nm (green) in HepG2 cell free culture (AID 720686).
Assay [8] in a line: qHTS assay to test for compound auto fluorescence at 460 nm (blue) in HepG2 cells (AID 720687). In outline: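 Blue-channel autofluorescence (Ex/Em 405/460 nm, triamterene-equivalent) was measured after 1 hr compound exposure at 37 C, 5% CO2. Cells were HepG2, plated overnight at 37 C in MEM plus 10% FBS.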
Assay [9] deals with Glucocorticoid receptor (Homo sapiens) (UniProt P04150). Briefly: qHTS assay to identify small molecule agonists of the glucocorticoid receptor (GR) signaling pathway (AID 720691; active = well fitted activation curve with a large enough effect in the signal ratio in the repeat runs, not every such curve was filed as active; the % refers to the signal ratio; also: potency is read from the fitted curve at half-maximal effect). In outline: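 Agonist mode in a HeLa line carrying a GRE-controlled beta-lactamase reporter. Compounds act for 18 h at 37 C before a 2 h room-temperature FRET substrate step and fluorescence reading.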
Chain of Glucocorticoid receptor (Homo sapiens) (P04150 whole entry, looked up): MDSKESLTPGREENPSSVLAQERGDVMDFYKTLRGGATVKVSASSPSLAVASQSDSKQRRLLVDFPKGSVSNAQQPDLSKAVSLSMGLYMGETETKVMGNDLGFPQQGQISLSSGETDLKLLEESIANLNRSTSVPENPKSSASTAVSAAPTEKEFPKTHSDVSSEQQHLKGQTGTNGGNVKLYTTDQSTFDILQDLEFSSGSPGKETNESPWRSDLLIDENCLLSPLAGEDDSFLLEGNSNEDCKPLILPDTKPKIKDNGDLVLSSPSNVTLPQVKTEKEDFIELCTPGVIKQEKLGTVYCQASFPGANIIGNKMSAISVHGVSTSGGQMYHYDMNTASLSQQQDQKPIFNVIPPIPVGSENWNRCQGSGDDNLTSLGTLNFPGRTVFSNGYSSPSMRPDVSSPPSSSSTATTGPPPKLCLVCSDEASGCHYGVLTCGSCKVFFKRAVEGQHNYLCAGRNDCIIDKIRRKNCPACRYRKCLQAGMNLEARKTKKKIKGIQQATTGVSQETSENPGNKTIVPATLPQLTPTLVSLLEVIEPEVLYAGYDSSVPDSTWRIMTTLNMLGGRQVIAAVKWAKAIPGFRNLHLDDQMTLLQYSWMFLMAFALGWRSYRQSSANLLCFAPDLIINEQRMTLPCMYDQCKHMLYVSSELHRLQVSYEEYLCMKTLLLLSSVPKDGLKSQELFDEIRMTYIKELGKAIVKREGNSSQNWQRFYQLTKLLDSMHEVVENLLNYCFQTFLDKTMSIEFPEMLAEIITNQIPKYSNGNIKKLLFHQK

The target is the same in assay [10]. Briefly: qHTS assay to identify small molecule antagonists of the glucocorticoid receptor (GR) signaling pathway (AID 720692; active = well fitted inhibition curve with a large enough effect in the signal ratio in the repeat runs, not every such curve was filed as active; the % refers to the signal ratio). In outline:
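Cells plated, rested 4 h at 37 C/5% CO2; compounds in DMSO pin-transferred; dexamethasone added to 5 nM final; 18 h at 37 C; B/G FRET substrate added, 2 h room temperature; fluorescence measured.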

The nature of assay [11]: qHTS assay to identify small molecule antagonists of the glucocorticoid receptor (GR) signaling pathway - cell viability counter screen (AID 720693). Also: nearly all actives have a fitted effect of over 55% in size.
Assay [12] in a line: qHTS assay for identifying genotoxic compounds that show differential cytotoxicity against isogenic chicken DT40 cell lines with known DNA damage response pathways - wild type cell line (AID 743012). Also: nearly all actives have a fitted effect of over 60% in size. Also: potency is read from the fitted curve at half-maximal effect. In outline:
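Cells (DT40 wild type, 300/well) are treated with DMSO-dissolved compounds after a ~0.5 h pre-incubation and kept 40 h at 37 C/5% CO2. Viability is then measured by CellTiter-Glo luminescence following 30 min at room temperature.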

The nature of assay [13]: qHTS assay for identifying genotoxic compounds that show differential cytotoxicity against isogenic chicken DT40 cell lines with known DNA damage response pathways - Rev3 mutant cell line (AID 743014). Also: nearly all actives have a fitted effect of over 55% in size. Also: potency is read from the fitted curve at half-maximal effect.
Assay [14] is described as follows: qHTS assay for identifying genotoxic compounds that show differential cytotoxicity against isogenic chicken DT40 cell lines with known DNA damage response pathways - Rad54/Ku70 mutant cell line (AID 743015). Also: nearly all actives have a fitted effect of over 60% in size. Also: potency is read from the fitted curve at half-maximal effect.
Assay [15] can be described thus: qHTS assay to identify small molecule antagonists of the androgen receptor (AR) signaling pathway - cell viability counter screen (AID 743033; also: nearly all actives have a fitted effect of over 45% in size).
Assay [16] can be described thus: qHTS assay to identify small molecule antagonists of the androgen receptor (AR) signaling pathway using the MDA cell line - cell viability counter screen (AID 743041; also: nearly all actives have a fitted effect of over 45% in size). In outline:
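R1881-driven MDA-kb2 AR-luc cells, 3,000/well, were dosed with library compounds for 16 h; cell health came from CellTiter-Fluor fluorescence in the reporter wells.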

Assay [17] has as its target Androgen receptor (Homo sapiens) (UniProt P10275). Description: qHTS assay to identify small molecule antagonists of the androgen receptor (AR) signaling pathway (AID 743035; active = well fitted inhibition curve with a large enough effect in the signal ratio in the repeat runs, not every such curve was filed as active; the % refers to the signal ratio). In outline:
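Antagonism is scored as loss of R1881-driven beta-lactamase reporter expression in HEK293 cells carrying the reporter under a UAS element, after 16 h co-treatment at 37C and a 2 h room-temperature FRET substrate read.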

For assay [18] the target is unchanged. Description: qHTS assay to identify small molecule agonists of the androgen receptor (AR) signaling pathway (AID 743036; active = well fitted activation curve with a large enough effect in the signal ratio in the repeat runs, with a control signal flat, not every such curve was filed as active; the % refers to the signal ratio). In outline:
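Quantitative HTS of the Tox21 10K library in HEK293 cells bearing a stably integrated UAS-controlled beta-lactamase reporter. Compound exposure lasted 16 h at 37C. Reporter activity was detected by FRET substrate fluorescence after 2 h at room temperature.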

Assay [19] has the same target. Description: qHTS assay to identify small molecule agonists of the androgen receptor (AR) signaling pathway using the MDA cell line (AID 743040; also: nearly all actives have a fitted effect of over 20% in size). In outline: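 After a 5 h incubation at 37C and 0% CO2, MDA-kb2 reporter cells were dosed with compounds in DMSO and kept 16 h under the same conditions. Luciferase activity was then read as luminescence with ONE-Glo.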

Assay [20] shares this target. Description: qHTS assay to identify small molecule antagonists of the androgen receptor (AR) signaling pathway using the MDA cell line (AID 743042; also: nearly all actives have a fitted effect of over 55% in size). In outline:
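Antagonist mode: compounds plus R1881 agonist added to MDA-kb2 AR-luc cells, incubated 16 h at 37C. Luciferase reporter luminescence quantified, with multiplexed CellTiter-Fluor readout for cell viability.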

Molecules are shown by their SMILES. “And” between values parts separate entries of the source, which are not always exact repeats. Equal entries are not always repeated. Records with an inconclusive call do not appear. More than one record can exist for a structure, and the calls need not agree. The source made the active and inactive calls. Unless noted, calls follow the shape of the dose curve; as a rule, active = well fitted curve in the direction sought with a large enough effect in the repeat runs; inconclusive = weak or mixed curves; inactive = no such curve, though single readings can be large; an effect the other way counts as inactive or inconclusive.
% is scaled to controls: 0 for no effect and ±100 for the full control effect.

Chain of Androgen receptor (Homo sapiens) (P10275 whole entry, looked up): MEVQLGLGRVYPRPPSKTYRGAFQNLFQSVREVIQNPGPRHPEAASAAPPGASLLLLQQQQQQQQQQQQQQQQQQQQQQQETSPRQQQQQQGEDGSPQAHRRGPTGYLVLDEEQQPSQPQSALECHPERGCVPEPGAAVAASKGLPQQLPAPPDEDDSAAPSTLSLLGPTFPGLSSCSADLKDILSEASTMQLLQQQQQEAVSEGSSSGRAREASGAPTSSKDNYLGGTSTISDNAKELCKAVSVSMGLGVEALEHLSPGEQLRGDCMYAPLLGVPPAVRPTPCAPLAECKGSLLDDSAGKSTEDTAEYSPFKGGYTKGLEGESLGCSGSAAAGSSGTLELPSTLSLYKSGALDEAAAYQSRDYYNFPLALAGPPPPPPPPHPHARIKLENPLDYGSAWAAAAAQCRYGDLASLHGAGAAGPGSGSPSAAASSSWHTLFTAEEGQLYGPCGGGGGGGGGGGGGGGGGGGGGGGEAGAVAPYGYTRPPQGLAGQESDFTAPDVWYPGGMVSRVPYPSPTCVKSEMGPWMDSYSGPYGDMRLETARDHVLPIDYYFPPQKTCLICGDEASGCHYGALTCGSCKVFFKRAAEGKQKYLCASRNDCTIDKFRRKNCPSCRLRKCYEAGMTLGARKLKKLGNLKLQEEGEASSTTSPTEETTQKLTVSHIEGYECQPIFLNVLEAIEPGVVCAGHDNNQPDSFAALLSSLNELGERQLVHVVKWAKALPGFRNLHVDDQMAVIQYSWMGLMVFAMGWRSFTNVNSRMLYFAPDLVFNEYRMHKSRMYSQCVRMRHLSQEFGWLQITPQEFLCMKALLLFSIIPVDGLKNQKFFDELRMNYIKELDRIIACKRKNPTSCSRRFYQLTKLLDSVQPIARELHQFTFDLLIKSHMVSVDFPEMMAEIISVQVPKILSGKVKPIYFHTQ

As to `c1cc(-c2ccncc2)ccn1`, the Potency entry in assay [1], in assay [3], in assay [4], in assay [5], in assay [7] and in [9] was “inactive” each time. For the same compound, the Potency result in assay [10], in assay [11], in assay [12], in assay [13], in assay [14] and in assay [15] was “inactive” in each case. Moreover, the compound was classed as inactive in assay [2], in [6] and in assay [8].

`Cn1cnc([N+](=O)[O-])c1Sc1ncnc2nc[nH]c12`: the Potency entry in assay [1], in assay [3], in assay [4], in assay [5], in [7] and in [9] was “inactive” throughout. Besides, the Potency entry in assay [12], in assay [14], in assay [15] and in assay [16] was “inactive” in each case. Further, the result in [2], in [6] and in [8] was inactive. Besides, the Potency entry in assay [13] is “inactive and 52.6 µM (active)”.

As for `Cc1cccc(N(C)C(=S)Oc2ccc3ccccc3c2)c1`, the Potency result in assay [1], in assay [3], in [4], in [5], in assay [7] and in [9] was “inactive” each time. Besides, the Potency entry in assay [10], in [11], in assay [15] and in [16] was “inactive” throughout. The result in [2] and in assay [8] was inactive. Besides, in assay [6], the fluorescence, % of fluorescent control was -0.0096% [at 18.6 µM] (inactive). The Potency entry in [12] was “inactive and 30.6 µM (active)”; in assay [13], “inactive and 43.3 µM (active)”; in assay [14], “inactive and 30.6 µM (active)”.

Take `CCOCCOCCO`: the Potency result in assay [1], in assay [3], in [4], in [5], in assay [7] and in assay [9] was “inactive” each time. Further, the Potency result in assay [10], in assay [12], in [13], in [14], in [15] and in [17] was “inactive” in each case. The Potency result in [19], in [16] and in assay [20] was “inactive” in each case. The compound was called inactive in assay [2], in assay [6], in assay [8] and in [18].

As for `CC(C)=CCC/C(C)=C\CO`, the Potency entry in assay [1], in [3], in assay [4], in assay [5], in assay [7] and in assay [9] was “inactive” each time. For the same compound, the Potency entry in assay [10], in assay [11], in [14], in assay [15] and in assay [16] was “inactive” throughout. The call in assay [2], in assay [6], in assay [8] and in assay [18] was inactive. The Potency result in assay [13] was “inactive and 61.1 µM (active)”.

Consider `CC(C)Oc1ccc2c(=O)c(-c3ccccc3)coc2c1`, for which the Potency result in [1], in assay [3], in assay [4], in assay [5], in assay [7] and in [9] was “inactive” each time. The Potency entry in assay [15] and in [16] was “inactive” throughout. Moreover, the outcome in assay [2], in assay [6] and in [8] was inactive. Further, the Potency is 6.68 µM (active) in assay [12], 4.22 µM (active) in [13] and 9.44 µM (active) in assay [14].

With `COc1ccccc1/C=C/C=O`, the Potency entry in assay [1], in assay [3], in assay [4], in [5], in [7] and in assay [9] was “inactive” each time. Further, the Potency result in assay [10], in assay [11] and in assay [15] was “inactive” throughout. For the same compound, the result in assay [2], in assay [6] and in assay [8] was inactive. For the same compound, the Potency was 62.8 µM (active) in [13]; 31.4 µM (active) and 54.5 µM (active) in assay [14].

Regarding `Nc1ccc(Cl)cc1Cl`, the Potency entry in assay [1], in assay [3], in assay [4], in assay [5], in [7] and in [9] was “inactive” in each case. The Potency entry in [10], in assay [11], in [12], in assay [13], in assay [14] and in assay [15] was “inactive” each time. Also, in assay [16], the Potency entry was “inactive”. Also, the compound was called inactive in assay [2], in assay [6] and in [8].

In the case of `CCCCC(CC)COCC1CO1` (stereo unspecified), the Potency result in assay [1], in [3], in assay [4], in assay [5], in assay [7] and in assay [9] was “inactive” throughout. Further, the Potency entry in assay [10], in assay [12], in [13], in assay [14], in assay [15] and in assay [16] was “inactive” throughout. Also, the outcome in assay [2], in assay [6] and in [8] was inactive.

As to `CN(C)CCC=C1c2ccccc2CCc2ccccc21`, the Potency entry in assay [1], in assay [3], in [4], in [5], in assay [7] and in assay [9] was “inactive” each time. The Potency entry in assay [11] and in assay [15] was “inactive” in each case. For the same compound, the call in [2], in [6] and in [8] was inactive. Besides, the Potency in assay [12] was 9.44 µM (active) and 54.5 µM (active); in assay [13], 13.3 µM (active) and 30.6 µM (active); in [14], 13.3 µM (active) and 54.5 µM (active).

With `Nc1ccc(Nc2ccccc2)cc1`, the Potency result in assay [1], in [3], in assay [4], in assay [5], in [7] and in assay [9] was “inactive” in each case. The Potency result in assay [15] and in [16] was “inactive” throughout. Also, the call in [2] and in [6] was inactive. The Potency is 30.6 µM (active) in assay [12]; 67.8 µM (active) and 54.5 µM (active) and 34.4 µM (active) in [13]; 54.5 µM (active) and 43.3 µM (active) in [14].

As for `COc1ccc(OC)c(C(O)CNC(=O)CN)c1` (stereo unspecified), the Potency result in [1], in assay [3], in [4], in assay [5], in [7] and in assay [9] was “inactive” throughout. For the same compound, the Potency entry in assay [10], in assay [11], in [12], in assay [14], in assay [15] and in assay [16] was “inactive” each time. In addition, the result in assay [2] and in [6] was inactive.

Take `CC(=O)c1ccccn1`: the Potency entry in assay [1], in [3], in [4], in assay [5], in [7] and in assay [11] was “inactive” each time. The Potency entry in assay [13], in [14] and in [15] was “inactive” each time. The compound was called inactive in assay [2], in assay [6] and in assay [8].

For `c1ccc2c(c1)c1cccc3ccc4cccc2c4c31`, the Potency entry in assay [1], in assay [3], in [4], in assay [5], in assay [7] and in [10] was “inactive” each time. Moreover, the Potency result in assay [11], in [12], in assay [13], in assay [14], in assay [15] and in assay [19] was “inactive” each time. Further, in [20], the Potency result was “inactive”. Also, the compound was called inactive in [2] and in assay [6]. Further, the Potency in [9] is 48.6 µM (active) and inactive.

With `CC(C(=O)O)c1cccc(C(=O)c2ccccc2)c1` (stereo unspecified), the Potency entry in [1], in assay [3], in [4], in assay [5], in [7] and in assay [11] was “inactive” in each case. Further, the Potency entry in assay [12], in [13], in assay [14], in assay [15] and in assay [16] was “inactive” in each case. Also, the outcome in [2] and in assay [6] was inactive.

The values are drawn from PubChem BioAssay (Tox21).
